# Only a selection was taken, and the strongest signals are over-represented in it overall.
# B1: EPL1 (Trichoderma atroviride), A0PCX2 (protein)
# chain: MQLSNLFKLALFTAAVSADTVSYDTGYDDASRSLTVVSCSDGTNGLITRYHWQTQGQIPRFPYIGGAQAVAGWNSPNCGTCWKLTYSGKTIYVLAIDHTAAGFNIGLDAMNALTNGNAVALGRVSATASQVAVSNCGL
# Tests used:
# Experiment in all cases: glycan array binding signal (z-score within array); higher = stronger binding
# Details in all cases: glycan notation: IUPAC condensed, linker removed
# [1] = molecular target: GlcNAc(b1-2)[GlcNAc(b1-6)]Man(a1-6)[GlcNAc(b1-4)][GlcNAc(b1-2)Man(a1-3)]Man(b1-4)GlcNAc(b1-4)GlcNAc
# How it was run: (§1)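 From the Consortium for Functional Glycomics database, 3228 arrays were curated, keeping only those whose protein sequence was available. Binding is given as a within-array Z-score averaged across arrays sharing a protein sequence and across linkers. Negative Z-scores can be read as non-binding.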
# [2] = molecular target: GlcNAc(b1-3)Gal(b1-4)GlcNAc(b1-3)Gal(b1-4)GlcNAc(b1-2)Man(a1-3)[GlcNAc(b1-3)Gal(b1-4)GlcNAc(b1-3)Gal(b1-4)GlcNAc(b1-2)Man(a1-6)]Man(b1-4)GlcNAc(b1-4)GlcNAc
# How it was run: as §1
# [3] = molecular target: GlcNAc(b1-3)Gal(b1-4)GlcNAc(b1-3)Gal(b1-4)GlcNAc(b1-3)Gal(b1-4)GlcNAc(b1-2)Man(a1-3)[GlcNAc(b1-3)Gal(b1-4)GlcNAc(b1-3)Gal(b1-4)GlcNAc(b1-3)Gal(b1-4)GlcNAc(b1-2)Man(a1-6)]Man(b1-4)GlcNAc(b1-4)[Fuc(a1-6)]GlcNAc
# How it was run: as §1
# [4] = molecular target: GlcNAc(b1-3)Gal(b1-4)GlcNAc(b1-3)Gal(b1-4)GlcNAc(b1-3)Gal(b1-4)GlcNAc(b1-2)[GlcNAc(b1-3)Gal(b1-4)GlcNAc(b1-3)Gal(b1-4)GlcNAc(b1-3)Gal(b1-4)GlcNAc(b1-6)]Man(a1-6)[GlcNAc(b1-3)Gal(b1-4)GlcNAc(b1-3)Gal(b1-4)GlcNAc(b1-3)Gal(b1-4)GlcNAc(b1-2)Man(a1-3)]Man(b1-4)GlcNAc(b1-4)[Fuc(a1-6)]GlcNAc
# How it was run: as §1
# [5] = molecular target: Man(a1-2)Man(a1-2)Man(a1-3)Man
# How it was run: as §1
# [6] = molecular target: MurNAc(b1-4)GlcNAc
# How it was run: as §1
# [7] = molecular target: Neu5Ac(a2-3)Gal(b1-3)GlcNAc(b1-2)Man
# How it was run: as §1
# [8] = molecular target: Neu5Ac(a2-3)Gal(b1-4)GlcNAc(b1-2)Man(a1-3)[GlcNAc(b1-4)][Neu5Ac(a2-3)Gal(b1-4)GlcNAc(b1-2)Man(a1-6)]Man(b1-4)GlcNAc(b1-4)GlcNAc
# How it was run: as §1
# [9] = molecular target: Neu5Ac(a2-3)Gal(b1-4)GlcNAc(b1-6)[Neu5Ac(a2-3)Gal(b1-3)]GalNAc
# How it was run: as §1
# [10] = molecular target: Neu5Ac(a2-3)Gal(b1-4)[Fuc(a1-3)]GlcNAc(b1-2)Man
# How it was run: as §1
# [11] = molecular target: Neu5Ac(a2-3)Gal(b1-4)[Fuc(a1-3)]GlcNAc(b1-3)GalNAc
# How it was run: as §1
# [12] = molecular target: Neu5Ac(a2-3)Gal(b1-4)[Fuc(a1-3)]GlcNAc(b1-6)[Neu5Ac(a2-3)Gal(b1-3)]GalNAc
# How it was run: as §1
# [13] = molecular target: Neu5Ac(a2-3)GalNAc(b1-4)GlcNAc
# How it was run: as §1
# [14] = molecular target: Neu5Ac(a2-6)Gal
# How it was run: as §1
# [15] = molecular target: Neu5Ac(a2-6)Gal(b1-4)GlcNAc(b1-2)Man(a1-3)[GlcNAc(b1-2)Man(a1-6)]Man(b1-4)GlcNAc(b1-4)GlcNAc
# How it was run: as §1
# [16] = molecular target: Neu5Ac(a2-6)Gal(b1-4)GlcNAc(b1-2)Man(a1-6)[GlcNAc(b1-2)Man(a1-3)]Man(b1-4)GlcNAc(b1-4)GlcNAc
# How it was run: as §1
# [17] = molecular target: Neu5Ac(a2-6)Gal(b1-4)GlcNAc(b1-2)Man(a1-6)[Man(a1-3)]Man(b1-4)GlcNAc(b1-4)GlcNAc
# How it was run: as §1
# [18] = molecular target: Neu5Ac(a2-6)Gal(b1-4)GlcNAc(b1-3)Gal(b1-4)GlcNAc(b1-3)Gal(b1-4)GlcNAc(b1-2)Man(a1-3)[Neu5Ac(a2-6)Gal(b1-4)GlcNAc(b1-3)Gal(b1-4)GlcNAc(b1-3)Gal(b1-4)GlcNAc(b1-2)Man(a1-6)]GalNAc
# How it was run: as §1
# [19] = molecular target: Neu5Ac(a2-6)Gal(b1-4)GlcNAc(b1-3)Gal(b1-4)[Fuc(a1-3)]GlcNAc(b1-3)Gal(b1-4)[Fuc(a1-3)]GlcNAc
# How it was run: as §1
# [20] = molecular target: Neu5Ac(a2-6)Gal(b1-4)GlcNAc6S
# How it was run: as §1
# [21] = molecular target: Neu5Gc(a2-3)Gal(b1-4)Glc
# How it was run: as §1
# [22] = molecular target: Neu5Gc(a2-3)Gal(b1-4)GlcNAc(b1-3)Gal(b1-4)GlcNAc(b1-2)Man(a1-3)[Neu5Gc(a2-3)Gal(b1-4)GlcNAc(b1-3)Gal(b1-4)GlcNAc(b1-2)Man(a1-6)]Man(b1-4)GlcNAc(b1-4)GlcNAc
# How it was run: as §1
# [23] = molecular target: Neu5Gc(a2-8)Neu5Ac(a2-3)Gal(b1-4)GlcNAc
# How it was run: as §1
binder,measurement,setting,value
B1,glycan array binding signal (z-score),[1],-0.514
same,glycan array binding signal (z-score),[2],0.862
same,glycan array binding signal (z-score),[3],0.866
same,glycan array binding signal (z-score),[4],0.127
same,glycan array binding signal (z-score),[5],-0.108
same,glycan array binding signal (z-score),[6],-0.51
same,glycan array binding signal (z-score),[7],-0.068
same,glycan array binding signal (z-score),[8],-0.469
same,glycan array binding signal (z-score),[9],-0.379
same,glycan array binding signal (z-score),[10],-0.347
same,glycan array binding signal (z-score),[11],1.06
same,glycan array binding signal (z-score),[12],0.767
same,glycan array binding signal (z-score),[13],-0.428
same,glycan array binding signal (z-score),[14],-0.387
same,glycan array binding signal (z-score),[15],-0.298
same,glycan array binding signal (z-score),[16],-0.056
same,glycan array binding signal (z-score),[17],-0.436
same,glycan array binding signal (z-score),[18],0.008
same,glycan array binding signal (z-score),[19],-0.291
same,glycan array binding signal (z-score),[20],0.855
same,glycan array binding signal (z-score),[21],-0.246
same,glycan array binding signal (z-score),[22],0.362
same,glycan array binding signal (z-score),[23],-0.344

# Reference: the supplement of paper PMC8728848
